Only some compounds are listed: those with a hit (about 5.7% of all), similar ones and a draw of the others.
MPTP block: mitochondrial permeability transition pore inhibitors, primary screen, biochemical, isolated mouse mitochondria, absorbance. Ca2+ swelling absorbance, 30 min. inhibition, % at 10 µM. actives 1.4% (n = 360,000). AID 602449, 2012;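 active = inhibition of 50% or more, scaled per plate between neutral and stimulator controls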;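 also: 0% = DMSO wells given calcium and 100% = 1 mM EGTA wells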
rCAG binder: binders of r(CAG) RNA repeats, primary screen, biochemical, fluorescence; r(CAG) RNA repeat, TO-PRO-1 dye displacement fluorescence; inhibition, % at 3 µM; actives 1.3% (n = 370,000);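 active = inhibition above the plate cutoff, the mean of all test compounds on that plate plus 3 SD, cut at about 35% in these data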;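 also: 0% = DMSO alone and 100% = 100 µM mitoxantrone as full dye displacement; higher means more dye released from RNA so lower well fluorescence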
GRIN3A LBD mod: binders of NR3A ligand-binding domain, primary screen, biophysical, differential scanning fluorimetry, uHTS. NR3A LBD differential scanning fluorimetry, Tm shift; 0% = protein alone, 100% = glycine-bound protein. Tm shift relative to glycine control, % at 25 µM. actives 2.5% (n = 340,000). AID 1259313, 2017;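 active = melting temperature shift of at least 10% of the positive control shift, at one fixed dose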
FAS TE block: FAS thioesterase domain inhibitors, primary screen, biochemical, fluorescence intensity, uHTS. Fatty acid synthase (Homo sapiens), P49327. recombinant FAS-TE, OMFH fluorogenic substrate, fluorescence endpoint. inhibition, % at 15 µM. actives 0.67% (n = 360,000);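 active = compounds whose normalised, plate-corrected inhibition of enzyme fluorescence in the single-dose primary screen is 50% or more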;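 also: 0% = DMSO with enzyme and 100% = substrate without enzyme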
Myeloid diff 2: induction of myeloid progenitor differentiation, primary screen, cell-based, flow cytometry, MLPCN library | calls only at 10 µM | actives 1% (n = 360,000) | ER-HoxA9 myeloid progenitors, lysozyme-GFP differentiation;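 active = normalized GFP-positive differentiation at or above the plate's own cutoff, the solvent-only control mean plus 3 SD; inconclusive = no clear call, values can overlap the other calls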;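 also: cells exposed to compound for four days before flow analysis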
MPTP counter: fluorescence retest of MPTP screen hits in isolated mitochondria, single concentration. shares compounds with MPTP block. membrane potential, Rhodamine 123 fluorescence. inhibition, % at 10 µM. actives 78% (n = 5,000). AID 624504, 2012; in the data active = inhibition above about 22%;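 also: 0% = DMSO vehicle and 100% = positive control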
MPTP abs DR: mitochondrial permeability transition pore inhibitors, dose response, biochemical, absorbance, uHTS hits; actives 58% (n = 780); shares compounds with MPTP block; IC50, µM; isolated mitochondria swelling; in the data active = IC50 below about 20 µM
MPTP cs DR: fluorescent counter-screen in isolated mitochondria, dose response, counter-screen for MPTP inhibitor project, biochemical, fluorescence, uHTS hits; shares compounds with MPTP block; isolated mitochondria counterscreen, fluorescence read-out; IC50, µM; actives 49% (n = 780); AID 651564, 2012; in the data active = IC50 below about 80 µM
Starred values were filed as active, the others as inactive; i = inactive; ? = inconclusive; . = no result shown.

SMILES | MPTP block | rCAG binder | GRIN3A LBD mod | FAS TE block | Myeloid diff 2 | MPTP counter | others
Cc1nc(N2CCC(C)CC2)c2c(C)c(C(=O)Nc3cccc(C(F)(F)F)c3)sc2n1 | 84* | 1 | 12* | 31 | i | 17 | MPTP abs DR=i;MPTP cs DR=7.7*
CC(C)(C)NC(=O)Nc1ccc(Br)cc1 | 58* | 2 | -8 | -4 | i | 77*
Cc1ccc(C(NC(=O)C2CCCCC2)c2c(O)ccc3ccccc23)cc1 (stereo not drawn) | 99* | 10 | 4 | 10 | i | 80*
Cc1ccc(S(=O)(=O)N2CCCCC2)cc1NC(=O)Nc1ccc(Cl)cc1Cl | 85* | 2 | 14* | 2 | i | 29*
CC1(C)CCC(=O)N2CC[C@H]3C[C@H](OC(=O)Nc4ccc(Br)cc4)C[C@@H]1[C@H]32 | 69* | -1 | 6 | 4 | i | 87*
CC(C)C[C@H](NS(=O)(=O)c1ccc(F)cc1F)C(=O)N1CCC[C@H]1C(=O)NCc1ccccc1 | . | 0 | . | . | . | .
CC(C)C[C@H]1COc2cccc(N3CCC[C@H]3CO)c2S(=O)(=O)N1 | 1 | 0 | . | -9 | i | .
Cc1cc2oc(C(=O)Nc3ccc(S(=O)(=O)N4CCCC(C)C4)cc3)cc(=O)c2cc1Cl (stereo not drawn) | 73* | 3 | 14* | -1 | i | 7 | MPTP abs DR=>100;MPTP cs DR=<2.5*
COc1cccc(C(=O)NCc2nnc(SCC(=O)Nc3nccs3)n2-c2cccc(C)c2)c1 | -2 | -2 | 1 | -4 | i | .
COC(=O)C1CN(S(=O)(=O)c2ccccc2)CCN1S(=O)(=O)c1ccccc1 (stereo not drawn) | 3 | -4 | 0 | 2 | i | .
Cc1c(C(=O)NC2CCN(Cc3ccccc3)C2)oc2c(Cl)cccc12 (stereo not drawn) | 63* | -5 | -1 | 10 | i | -4 | MPTP abs DR=>100;MPTP cs DR=>80
S=C1NCN(Cc2cccnc2)CN1 | 1 | -4 | 0 | -8 | i | .
CCOc1ccc(Br)cc1/C(C)=N\NC1=NCCN1 | 108* | 3 | -1 | -199 | i | 67*
CCOc1ccc(NC2=NCC(=O)N2Cc2cccs2)cc1 | -2 | 0 | -2 | -5 | i | .
CC(=O)c1ccc(NC(=O)c2ccc3nc(-c4ccco4)c(-c4ccco4)nc3c2)cc1 | 1 | . | -8 | 3 | i | .
COc1ccc(N2CCN(C(=O)c3ccc(CNS(=O)(=O)c4cc(C)ccc4C)cc3)CC2)cc1 | 0 | -6 | 5 | 11 | i | .
Cc1ccc2nc(-c3ccc(N4C(=O)CC(N5CCN(CCO)CC5)C4=O)cc3)sc2c1 (stereo not drawn) | 94* | 1 | -2 | -6 | i | -6 | MPTP abs DR=19*;MPTP cs DR=>80
Cc1ccc2c(c1)[nH]c1c(N3CCN(Cc4ccccc4)CC3)ncnc12 | 68* | -2 | -13 | 8 | i | 80*
O=C(COC(=O)COc1ccc(Br)cc1)NCc1ccccc1 | -2 | 0 | 8 | -7 | i | .
CC1CCN(S(=O)(=O)c2ccc(Oc3ccc([N+](=O)[O-])cc3)cc2)CC1 | 67* | -3 | 0 | 32 | i | 71*
CN(CCc1ccccc1)C(=O)c1cccc(NC(=O)Cc2cccc(NC(=O)C3CCCN(S(=O)(=O)c4cccc([N+](=O)[O-])c4)C3)c2)c1 (stereo not drawn) | 0 | 19 | 4 | 48 | ? | .
Cc1[nH]n(C(N)=S)c(=O)c1N=Nc1cccc(C(F)(F)F)c1 | 5 | -1 | 6 | -1 | i | .
CC(=O)c1c(C)[nH]c(C(=O)Nc2cccc(S(=O)(=O)N(C)C)c2)c1C | 2 | 2 | -2 | 5 | . | .
O=C(COC(=O)CNS(=O)(=O)/C=C/c1ccccc1)Nc1cc(S(=O)(=O)N2CCCCC2)ccc1Cl | 70* | 7 | 0 | -4 | i | 14 | MPTP abs DR=i;MPTP cs DR=11*
COC(=O)c1cccc(NC(=O)Nc2ccc(Cl)cc2)c1 | 77* | 6 | 35* | -2 | i | 92*
Cc1c(C(=O)N/N=C/c2ccc(N(C)C)cc2)[nH]c2ccc(Cl)cc12 | 80* | 12 | 27* | 2 | . | 74*
COc1cc(CN2C(=O)C(Cc3ccccc3)ON=C2c2ncccc2C)cc(OC)c1 (stereo not drawn) | 0 | 0 | . | 23 | i | .
